Source: PubChem BioAssay (Tox21)
Where “and” joins values, the source holds several entries; their conditions need not be identical. Equal entries are not always repeated. Records with an inconclusive call do not appear. Where a call stands in place of a potency, no number is given. Where a structure was tested more than once in an assay, its records may differ in their call. Calls of active or inactive are those of the source. Unless noted, calls follow the shape of the full dose curve.

Key:
[1] = qHTS assay to identify small molecule antagonists of the vitamin D receptor (VDR) signaling pathway - cell viability counter screen (AID 743225; active = well fitted curve in the direction sought with a large enough effect in the repeat runs; an effect the other way counts as inactive or inconclusive; also: nearly all actives have a fitted effect of over 50% in size; also: potency is read from the fitted curve at half-maximal effect)
In short: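 Viability counter screen run in the same wells as the beta-lactamase reporter assay: HEK 293T VDR-UAS-bla cells, 16 h compound exposure at 37C with 3 nM (final) 1-alpha,25-dihydroxyvitamin D3. CellTiter-Glo luminescence, 30 min, room temperature.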

[2] = qHTS assay to identify small molecule agonists of the NFkB signaling pathway (AID 1159509; active = well fitted curve in the direction sought with a large enough effect in the signal ratio in the repeat runs, not every such curve was filed as active; the % refers to the signal ratio; also: series mostly up to about 61 µM)
In short: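 NFkB-bla ME-180 cells with a beta-lactamase reporter under an NF-kB response element were plated overnight, treated with compounds in DMSO for 5 hr at 37 C, then loaded with FRET substrate for 1.5 hr at room temperature.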

[3] = qHTS assay to identify small molecule agonists of the AP-1 signaling pathway - cell viability counter screen (AID 1159525); also: nearly all actives have a fitted effect of over 55% in size; also: potency is read from the fitted curve at half-maximal effect
In short: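 Luminescent ATP readout (Cell Titer Glo, 30 min RT), normalised to DMSO and tetra n-octyl ammonium bromide controls. Cells were ME-180 AP-1-bla in 0.5% dialyzed FBS Opti-MEM, with a 5 h, 37 °C compound exposure.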

[4] = biological target: Retinoic acid receptor RXR-alpha (Homo sapiens) (UniProt P19793); assay: qHTS assay to identify small molecule agonists of the RXR signaling pathway (AID 1159527); also: nearly all actives have a fitted effect of over 35% in size; also: potency is read from the fitted curve at half-maximal effect
In short: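 Agonist mode; 9-cis retinoic acid positive control. HEK 293T UAS-bla reporter cells, 2% charcoal-stripped FBS, 16 hr compound exposure at 37 C/5% CO2. LiveBLAzer B/G FRET substrate 2 hr RT; ex 405, em 460/530 nm.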

[5] = biological target: Nuclear receptor ROR-gamma (Homo sapiens) (UniProt P51449); assay: qHTS assay to identify small molecule antagonists of the retinoid-related orphan receptor gamma (ROR-gamma) signaling pathway (AID 1159521; active = well fitted curve in the direction sought with a large enough effect in the repeat runs; an effect the other way counts as inactive or inconclusive; also: nearly all actives have a fitted effect of over 50% in size; also: potency is read from the fitted curve at half-maximal effect)
In short: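 Luminescence readout (ONE-Glo, 30 min RT) after 16 h doxycycline induction; loss of signal scored as antagonism. CHO cells with TET-inducible RORγ and RORE-LUC reporter; compounds added 2 h before 1 uM final doxycycline.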

[6] = qHTS assay to identify small molecule agonists of the NFkB signaling pathway - cell viability counter screen (AID 1159515); also: series mostly up to about 61 µM; nearly all actives have a fitted effect of over 55% in size
In short: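 Luminescence from CellTiter-Glo (30 min, room temperature) gives viability, measured in the same wells as the beta-lactamase reporter read. Cells were NFkB-bla ME-180, 2,000 per well, treated 5 hr with compounds.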

[7] = qHTS assay to identify small molecule agonists of the endoplasmic reticulum stress response signaling pathway (AID 1159516; active = well fitted activation curve with a large enough effect in the signal ratio in the repeat runs, not every such curve was filed as active; the % refers to the signal ratio)
In short: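 Read-out is beta-lactamase cleavage of a FRET substrate (405 nm excitation; 460 and 530 nm emissions) in ESRE-bla HeLa cells after a 5 hr compound exposure at 37 C. Substrate incubation ran 2 hr at room temperature.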

[8] = qHTS assay to identify small molecule agonists of the endoplasmic reticulum stress response signaling pathway - cell viability counter screen (AID 1159517);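 also: HeLa cells carrying an ER stress response element beta-lactamase reporter; series mostly up to about 61 µM; nearly all actives have a fitted effect of over 50% in size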
In short: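 Cells, HeLa ESRE-bla; density, 1,500/well; dosing, 5 hr at 37 C, 5% CO2; readout, CellTiter-Glo luminescence after 30 min RT.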

[9] = qHTS assay to identify small molecule antagonists of the retinoid-related orphan receptor gamma (ROR-gamma) signaling pathway - cell viability counter screen (AID 1159520; active = well fitted curve in the direction sought with a large enough effect in the repeat runs; an effect the other way counts as inactive or inconclusive; also: nearly all actives have a fitted effect of over 50% in size; also: potency is read from the fitted curve at half-maximal effect)
In short: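 Cytotoxicity was read from cellular ATP (CellTiter-Glo luminescence) after 16 hr at 37 C with 1 uM doxycycline induction. The inducer was added 2 hr after compound transfer to Tet-on ROR gamma CHO cells.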

[10] = qHTS assay to identify small molecule agonists of the AP-1 signaling pathway (AID 1159526); also: potency is read from the fitted curve at half-maximal effect

Retinoic acid receptor RXR-alpha (Homo sapiens), sequence (P19793 whole entry, looked up): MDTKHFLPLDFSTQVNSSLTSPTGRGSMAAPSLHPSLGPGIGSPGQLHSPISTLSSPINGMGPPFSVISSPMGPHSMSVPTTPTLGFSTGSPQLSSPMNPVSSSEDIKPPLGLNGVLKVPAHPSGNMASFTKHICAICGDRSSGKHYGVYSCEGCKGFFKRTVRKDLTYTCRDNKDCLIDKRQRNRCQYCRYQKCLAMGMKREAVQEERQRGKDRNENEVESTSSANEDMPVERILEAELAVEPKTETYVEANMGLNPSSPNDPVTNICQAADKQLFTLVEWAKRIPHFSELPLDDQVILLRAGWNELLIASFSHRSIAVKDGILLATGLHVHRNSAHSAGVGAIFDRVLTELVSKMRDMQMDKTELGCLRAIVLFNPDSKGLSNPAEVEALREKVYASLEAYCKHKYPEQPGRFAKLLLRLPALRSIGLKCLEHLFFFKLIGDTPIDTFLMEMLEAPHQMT

Row | Structure (SMILES) | Potency [1] | outcome [2] | Potency [3] | Potency [4] | Potency [5] | Potency [6] | Potency [7] | Potency [8] | Potency [9] | Potency [10] | activation [10]
1 | Nc1c(N=Nc2ccc(-c3ccc(N=Nc4cc(S(=O)(=O)O)c5ccccc5c4N)cc3)cc2)cc(S(=O)(=O)O)c2ccccc12 | inactive | inactive | inactive | inactive | – | – | – | – | – | – | –
2 | Nc1ccc(O)c([N+](=O)[O-])c1 | – | inactive | inactive | 7.76 µM (active) | 8.63 µM (active) | – | – | – | – | – | –
3 | CCCCNC(=O)NS(=O)(=O)c1ccc(C)cc1 | inactive | – | inactive | inactive | inactive | inactive | inactive | inactive | inactive | inactive | –
4 | CCOc1ccc(NC(C)=O)cc1 | inactive | – | inactive | inactive | inactive | inactive | inactive | inactive | inactive | inactive | –
5 | NC(=O)n1c(O)c(C(=O)c2cccs2)c2cc(Cl)ccc21 | inactive | inactive | inactive | – | – | – | – | inactive | – | inactive | –
6 | COc1ccc(OC(F)(F)F)cc1CN[C@H]1CCCN[C@H]1c1ccccc1 | 49 µM (active) | inactive | – | – | – | – | – | inactive | inactive | – | –
7 | O=c1[nH]cnc2c1ncn2[C@H]1CC[C@@H](CO)O1 | inactive | – | inactive | inactive | inactive | inactive | inactive | inactive | inactive | inactive | –
8 | C1CCC(C(CC2CCCCN2)C2CCCCC2)CC1 (stereo not given) | 21.3 µM (active) | inactive | 23.9 µM (active) | – | – | – | – | – | 26.6 µM (active) | – | –
9 | CN1[C@@H]2CC(OC(=O)[C@H](CO)c3ccccc3)C[C@H]1[C@@H]1O[C@@H]12 (stereo not given in full) | inactive | – | inactive | – | inactive | inactive | inactive | inactive | inactive | inactive | –
10 | CC1(C)O[C@@H]2C[C@H]3[C@@H]4CCC5=CC(=O)C=C[C@]5(C)[C@@]4(F)[C@@H](O)C[C@]3(C)[C@]2(C(=O)CO)O1 | inactive | – | inactive | inactive | inactive | inactive | inactive | inactive | inactive | inactive | –
11 | CN[C@H]1CC[C@@H](c2ccc(Cl)c(Cl)c2)c2ccccc21 | 23.9 µM (active) | inactive | inactive | – | – | – | – | – | – | – | –
12 | C1=CC2C3C=CC(C3)C2C1 (stereo not given) | – | inactive | inactive | – | inactive | – | – | – | inactive | – | –
13 | CCCc1cc(=O)[nH]c(=S)[nH]1 | inactive | – | inactive | inactive | inactive | inactive | inactive | inactive | inactive | inactive | –
14 | O=C(Nc1ncc([N+](=O)[O-])s1)c1cccs1 | – | inactive | – | – | inactive | – | – | – | 13.3 µM (active) | – | –
15 | Nc1ccc([N+](=O)[O-])cc1O | – | inactive | inactive | inactive | – | – | – | – | – | inactive | –
16 | Nc1ccc2c(c1)CN1C(=O)c3ccccc3C1=N2 | inactive | inactive | – | – | – | – | – | inactive | – | – | -1.9% [at 15.8 µM] (inactive)
17 | COc1ccc2cc(S(=O)(=O)N[C@H](CC(=O)N[C@H](Cc3ccc(CN4[C@H](C)CCC[C@@H]4C)cc3)C(=O)N(C)C(C)C)c3ccc4c(c3)OCO4)ccc2c1 | 20.7 µM (active) | inactive | – | – | – | – | – | – | – | – | –
18 | NS(=O)(=O)c1cc2c(cc1Cl)NCNS2(=O)=O | inactive | – | inactive | inactive | inactive | inactive | inactive | inactive | inactive | inactive | –
19 | C=C1CC[C@H](O)C/C1=C\C=C1/CCC[C@]2(C)[C@@H]([C@H](C)CCCC(C)C)CC[C@@H]12 | – | inactive | inactive | – | – | – | – | – | – | – | –
20 | COc1cccc(O)c1O | inactive | inactive | inactive | inactive | – | – | – | inactive | – | – | –
21 | CC(=O)C(=O)O | inactive | – | inactive | inactive | – | inactive | inactive | inactive | inactive | inactive | –
22 | CC12CCC(CC1)C(C)(C)O2 | inactive | – | inactive | inactive | inactive | inactive | inactive | inactive | inactive | inactive | –

Row | Structure (SMILES) | Potency [1] | outcome [2] | Potency [3] | Potency [4] | Potency [5] | Potency [6] | Potency [7] | Potency [8] | Potency [9] | Potency [10] | activation [10]
23 | NC(CO)(CO)CO | inactive | – | inactive | inactive | inactive | inactive | inactive | inactive | inactive | inactive | –
24 | Cc1c(C(=O)O)c(O)cc2c1C(=O)c1c(O)c([C@@H]3O[C@H](CO)[C@@H](O)[C@H](O)[C@H]3O)c(O)c(O)c1C2=O | inactive | – | inactive | inactive | inactive | inactive | inactive | inactive | inactive | inactive | –
25 | O=CC(=O)c1ccccc1 | inactive | inactive | inactive | – | – | – | – | – | – | – | –
26 | NC(=O)c1cccnc1 | inactive | – | inactive | inactive | inactive | inactive | inactive | inactive | inactive | inactive | –
27 | C=CCc1ccc(O)c(OC)c1 | inactive | – | inactive | inactive | inactive | inactive | inactive | inactive | inactive | inactive | –
28 | CC(=O)CC(c1ccccc1)c1c(O)c2ccccc2oc1=O (stereo not given) | inactive | – | inactive | – | inactive | inactive | inactive | inactive | inactive | inactive | –
29 | CCN(Cc1c(F)cccc1Cl)c1c([N+](=O)[O-])cc(C(F)(F)F)cc1[N+](=O)[O-] | – | inactive | – | – | inactive | – | – | – | – | – | –
30 | CN(N=O)C(=O)N[C@@H]1[C@@H](O)[C@H](O)[C@@H](CO)O[C@@H]1O | inactive | – | inactive | inactive | – | inactive | inactive | inactive | inactive | inactive | –
31 | F[B-](F)(F)F | inactive | – | inactive | inactive | – | inactive | inactive | inactive | inactive | inactive | –
32 | CCOC(N)=O | inactive | – | inactive | inactive | – | inactive | inactive | inactive | inactive | inactive | –
33 | O=C1O[C@H]([C@@H](O)CO)C(O)=C1O | inactive | – | inactive | inactive and 12.3 µM (active) | inactive | inactive | inactive | inactive | – | inactive | –
34 | CN(C)CCOC(c1ccccc1)c1ccccc1 | inactive | – | inactive | inactive | – | inactive | inactive | inactive | inactive | 49.3 µM (active) | –
35 | CS(=O)(=O)OCCCCOS(C)(=O)=O | inactive | – | inactive | inactive and 17.4 µM (active) | – | inactive | inactive | inactive | inactive | inactive | –
36 | O=C1NS(=O)(=O)c2ccccc21 | inactive | – | inactive | – | – | inactive | inactive | inactive | inactive | inactive | –
37 | CN(C)CCOC(C)(c1ccccc1)c1ccccn1 (stereo not given) | inactive | – | inactive | inactive | inactive | inactive | inactive | inactive | – | inactive | –
38 | CN(C)C(=O)Nc1ccc(Cl)c(Cl)c1 | inactive | – | inactive | inactive and 19.5 µM (active) | inactive | inactive | inactive | inactive | – | inactive | –
39 | Cn1c(=O)c2c(ncn2C)n(C)c1=O | inactive | – | inactive | inactive | – | inactive | inactive | inactive | inactive | inactive | –
40 | O=C(O)c1ccccc1 | inactive | – | inactive | inactive | inactive | inactive | inactive | inactive | – | inactive | –
41 | CCN(CC)C(=O)c1cccc(C)c1 | inactive | – | inactive | inactive | – | inactive | inactive | inactive | inactive | inactive | –
42 | C/C=C/C=C/C(=O)O | inactive | – | inactive | inactive and 49 µM (active) | – | inactive | inactive | inactive | inactive | inactive | –
43 | CN1CCC[C@H]1c1cccnc1 | inactive | – | inactive | inactive | inactive | inactive | inactive | inactive | – | inactive | –
44 | Cc1ncc([N+](=O)[O-])n1CCO | inactive | – | inactive | inactive | – | inactive | inactive | inactive | inactive | inactive | –
